Assay results taken from PubChem BioAssay AID1766 (National Center for Advancing Translational Sciences (NCATS), 2009).
Hit rate of the full screen: of about 290,000 compounds, fewer than 10 were called active. Not shown: some 3% with an inconclusive outcome. These entries were drawn from the full list. Unmarked numbers belong to inactive results. Calls come from the whole dose curve; as a rule, active = well fitted curve in the direction sought with a large enough effect in the polarisation (not every such curve was filed as active); inconclusive = small, poorly fitted or top-dose-only effect, or effect the other way, or a change in a side signal; inactive = no such curve, though single readings can be large or run the other way; the % refers to the polarisation.

Test: qHTS Assay for Inhibitors Targeting the Menin-MLL Interaction in MLL Related Leukemias: Competition With Fluorescein Labeled MLL-derived Peptide; note: % of control where 0% means no effect
Conditions: Fluorescence polarization, fluorescein-MLL peptide displacement from menin; series mostly up to 61.4 µM; FP activity change: at the top concentration
Text: qHTS Assay for Inhibitors Targeting the Menin-MLL Interaction in MLL Related Leukemias NIH Chemical Genomics Center [NCGC] NIH Molecular Libraries Probe Centers Network [MLPCN] MLPCN Grant: MH084875-01A1 Assay Submitter (PI): Jolanta Grembecka, Tomasz Cierpicki, University of Virginia Translocations of the MLL (Mixed Lineage Leukemia) gene are frequently found in human leukemias affecting both children and adults. Fusion of MLL to one of more than 60 genes results in generation of oncogenic proteins upregulating Hox genes, which are vital to blood cell development. Patients harboring fusion of the MLL gene suffer from aggressive leukemias and respond poorly to available therapies. All of the oncogenic fusion proteins have a preserved N-terminal fragment of MLL that has been identified to interact with menin. It has been recently discovered that association with menin is critical to the leukemogenic activity of the MLL fusion oncoproteins. Selective targeting of the menin-MLL interaction could provide an attractive therapeutic approach to develop novel drugs for MLL-related leukemias. Small molecules blocking the menin-MLL interaction should reverse the oncogenic potential of MLL fusion proteins. We have developed and optimized a fluorescence polarization-based assay for the identification of Menin-MLL inhibitors. The assay was run employing two different MLL-derived peptides. The present assay uses a 12 amino acid peptide labeled with fluorescein at its N-terminus. This peptide consists of the menin high affinity binding motif from MLL and is potently bound by menin. Another peptide with a mutated sequence, labeled with Texas Red, was used in parallel as a less stringent screen for inhibitors.
The Menin protein, the MLL-wild type (w.t.) derived peptide (N-terminal 12 amino acids), the MLL-derived peptide labeled with Texas Red and the MLL-w.t. peptide labeled with Fluorescein were kindly supplied by laboratory of Dr. Jolanta Grembecka, University of Virginia. All protein and peptide solutions were stored in single use aliquots at -80C. The Eu3+ Cyrptate-conjugated mouse monoclonal antibody anti-6 Histidine (Eu3+-AB) and the Streptavidin-XL665 conjugate (XL665) were purchased from Cisbio International (Bedford, MA). All antibody and XL665 conjugate solution stocks were stored in single use aliquots at -20C. The Buffer components for all assays were purchased from Sigma-Aldrich (St. Louis, MO) and Invitrogen (Carlsbad, CA). FP Assay Reagents: 1. FP reaction buffer: 50 mM Tris-HCl pH 7.5, 50 mM NaCl, 1mM DTT. Before use, 0.05% BSA is added. 2. Menin protein, MLL-w.t. labeled with fluorescein, MLL-mutant peptide labeled with texas red. Stored in singe use aliquots at -80C. 3. MLL-w.t. unlabeled peptide as positive control: 10 uM final in FP buffer. FP Assay Procedure: 1. Prepare Menin at 200 nM, MLL-w.t.-fluorescein at 25 nM, and MLL-mutant-texas red at 50 nM mixture in FP buffer. 2. Prepare Menin at 200 nM, MLL-w.t.-fluorescein at 25 nM, MLL-mutant-texas red at 50 nM, and 10 uM MLL-w.t. unlabeled mixture in FP buffer. 3. Prepare MLL-w.t.-fluorescein at 25 nM and MLL-mutant-texas red at 50 nM mixture in FP buffer. 3. Dispense 4 ul per well of reagent in step 1 in columns 2, 4 - 48 in a black 1536 well plate, dispense 4 ul per well of reagents from steps 2 and 3 in columns 1 and 3 respectively. Incubate plate at ambient for 15 minutes. 4. Transfer 23 nl per well of compound to plate and incubate at ambient for 1 hr. 5. Read fluorescence polarization for each label using the PerkinElmer Envision. Envision protocol for fluorescein: FITC FP Dual Enh Mirror, Excitation filter 480, Emission filter (1) P-pol 535, Emission filter (2) S-pol 535 Envision protocol for texas red: FP Dual Enh Mirror, Excitation filter 555, Emission filter (1) P-pol 632, Emission filter (2) S-pol 632

SMILES | FP activity change
COc1ccc(OC)c(NC(=O)CN(C)CCOc2ccc(Br)cc2)c1 | -13.1%
CC(C)(c1ccccc1)c1ccc(OCCN2CCCC2)cc1 | -1.58%
CCN(CC)c1ccc(/C=N/NC(=O)CNC(=O)c2cccs2)cc1 | 2.38%
O=C(Cc1cccs1)NCc1cccc(C(F)(F)F)c1 | -0.128%
Cc1cc(S(=O)(=O)NCc2ccccn2)c(Cl)cc1Cl | -0.167%
COc1ccccc1CNS(=O)(=O)c1ccc2c(c1)NC(=O)CS2 | -0.943%
COc1ccc(CNS(=O)(=O)c2ccc(NC(=O)N3CCCCC3)cc2)cc1 | -0.428%
Oc1ccc(-c2cccc(-c3ccc(O)cc3)c2)cc1 | 0.0539%
CCCn1c(=O)c(C(=O)Nc2cc(C)ccn2)c(O)c2ccccc21 | 1.11%
Cc1cccc(C)c1NC(=O)NC1=CCCN1C | 0.307%
O=C(Nc1ccc(F)cc1)c1ccc(S(=O)(=O)NCc2cccnc2)cc1 | -2.58%
CC(C)NC(=O)COCc1cc(-c2ccc3c(c2)OCO3)on1 | 1.18%
COc1ccc(/C=N/Nc2nc(-c3ccc(C)cc3)c(C#N)c(=O)[nH]2)cc1 | 4.62%
COc1ccc(NCCc2ccccn2)cc1 | 7.39%
COc1cc(Cl)ccc1OCc1cc(C(=O)N(C)CCc2c(C)n[nH]c2C)no1 | 5.22%
CCCCn1c(-c2cccc(C)c2)nc2cc3[nH]c(=O)c(C(C)C)nc3cc21 | -1.86%
CCOc1ccc(N(C(=O)c2snc(C(N)=O)c2N)C(C(=O)NCC2CCCO2)c2c[nH]c3ccccc23)cc1 (centres undefined) | 0.995%
O=C1OC2(CCCCC2)CC2=C1C1O[C@](c3ccsc3)(Cc3ccccc31)O2 | 6.24% [at 11.7 µM]
O=C(c1noc2c1CCCC2)N1CCc2ccccc2C1 | 4.17%
O=C(Nc1ccc(Br)cc1F)C1CC(=O)N(C2CCCCC2)C1 (centres undefined) | -3.69%
O=C(Nc1cccc(Br)c1)c1ccc2snnc2c1 | 1.58%
CCn1nnnc1SCC(=O)Nc1ccc(N(C)C)cc1 | 7.93%
CC(C)CN(CC(C)C)C(=O)CN1c2cccc3cccc(c23)S1(=O)=O | -0.109%
Cc1c(C)n(Cc2ccc(Cl)cc2)c2ccc(C(=O)NCCCN3CCOCC3)cc12 | -1.82%
COc1ccc(/C=C/c2noc(-c3ccccc3OC(C)=O)n2)cc1 | -1.92%
COc1ccc(C)cc1Nc1n[n+](-c2ccccc2)c(-c2cccc(Cl)c2Cl)s1 | -4.87%
CN(Cc1ccccc1)C(=O)C1CCCN(c2ncnc3c2nc2n3CCCCC2)C1 (centres undefined) | 7.84%

SMILES | FP activity change
C[n+]1cc(-c2ccccc2)oc1-c1ccccc1 | 2.02%
CS(=O)(=O)Nc1ccccc1N=C(c1ccccc1)c1ccccc1 | -3.8%
O=S1(=O)CCOC[C@H](CC2CCCCC2)N1Cc1ccc(F)cc1 | 3.27%
Cc1cc(C)n2nc(CNS(=O)(=O)c3c(F)c(F)c(F)c(F)c3F)nc2n1 | -0.766%
Cc1ccc(-c2ncc(Cl)cc2-c2ccc(S(C)(=O)=O)cc2)cn1 | -0.497%
CCc1ccccc1NC(=S)Nc1cc(OC)c(NC(=O)C(C)C)cc1OC | 2.06%
CC(=O)Oc1ccc(-c2cccc(C(=O)N3CCCCC3)c2)cc1 | -1.05%
O=P(O)(O)OC[C@H](O)CO | 1.8%
CCOCCCNC(=O)C1(O)c2cc(Br)ccc2NC(=O)N1c1ccc(C)c(C)c1 (centres undefined) | -1.16%
COC(=O)C1(C)NC(c2ccc(F)cc2)C2C(=O)N(c3ccccc3)C(=O)C21 (centres undefined) | 1.25%
Cc1cccc(OCCC(=O)Nc2ccccc2C(N)=O)c1 | 11.1%
COc1ccc2c(C(=O)c3ccc(C)cc3)n(CCC(N)=O)[n+]([O-])c2c1 | -1.07%
Cc1ccc(N2CCN(C(=O)c3cccs3)CC2)c(C)c1 | -3.88%
c1ccc(-c2ccc(OCCN3CCOCC3)cc2)cc1 | -3.06%
COc1ccc(N(CC(=O)NCCSCc2cccc(Cl)c2)S(C)(=O)=O)cc1 | -0.4%
COc1ccc(C(=O)O/N=C(\N)c2ccccn2)cc1[N+](=O)[O-] | 2.14%
NS(=O)(=O)c1ccc2nc(NC(=O)C3=COCCO3)sc2c1 | -3.94%
COc1ccc(N2CCN(C(=O)c3cccs3)CC2)cc1 | -2.7%
CS(=O)(=O)N1CCCC(C(=O)Nc2ccccc2C(F)(F)F)C1 (centres undefined) | -2.75%
O=C(Nc1nnc(C2=COCCO2)o1)c1ccc([N+](=O)[O-])s1 | -4.17%
CC1CCN(CC(O)COc2ccc(C(=O)c3ccccc3)cc2)CC1 (centres undefined) | -3.11%
CC(C)(O)c1ccccc1CC[C@H](SCC1(CC(=O)O)CC1)c1cccc(/C=C/c2ccc3ccc(Cl)cc3n2)c1 | -1.58%
CCOc1ccc(CN2CCC(n3nccc3NC(=O)C3CC3)CC2)cc1CO | 0.299%
COc1cc(/C=C/C(=O)O)cc(S(=O)(=O)Nc2ccccc2C(=O)NCCc2ccccc2)c1OC | 3.17%
Cc1cc(=O)[nH]c(Nc2cccc(Br)c2)n1 | 0.992%
CCCc1cc(C(=O)Nc2ccc(Cl)cn2)cs1 | -1.52%
Cc1ccc(S(=O)(=O)NCC2CCC(C(=O)N3CCOCC3)CC2)cc1 (centres undefined) | -11.9%
